Source: publication PMC7862700, “An all-to-all approach to the identification of sequence-specific readers for epigenetic DNA modifications on cytosine”

Tests used:
Test in all cases: DAPPL (digital affinity profiling via proximity ligation, sequencing); 10 mM Tris-HCl pH 7.5, 50 mM NaCl, 1 mM DTT, 4% glycerol, room temperature, 30 min; GST-TFs on glutathione beads, 16-mer random dsDNA library, 0.1% formaldehyde crosslink after washing; high values mean tight binding
FLI1 = biological target: T1, FLI1 (Homo sapiens, UniProt Q01543 1-452); conditions: protein: recombinant; tags: N-terminal GST; dsDNA, one strand shown
T1 sequence: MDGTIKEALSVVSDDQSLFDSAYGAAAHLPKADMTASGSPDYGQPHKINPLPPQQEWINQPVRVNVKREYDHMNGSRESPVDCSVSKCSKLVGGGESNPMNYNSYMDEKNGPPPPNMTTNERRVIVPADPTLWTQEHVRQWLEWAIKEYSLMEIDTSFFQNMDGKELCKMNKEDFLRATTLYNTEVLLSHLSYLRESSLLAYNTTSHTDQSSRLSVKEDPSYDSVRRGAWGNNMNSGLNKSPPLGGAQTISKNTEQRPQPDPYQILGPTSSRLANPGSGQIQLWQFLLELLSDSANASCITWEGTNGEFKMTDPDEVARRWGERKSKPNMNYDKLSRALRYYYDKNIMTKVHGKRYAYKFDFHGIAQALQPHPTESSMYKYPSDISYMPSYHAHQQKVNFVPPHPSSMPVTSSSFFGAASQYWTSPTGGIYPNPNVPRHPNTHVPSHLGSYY
In short: (§1)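 Human transcription factors fused to GST were expressed in yeast, captured on glutathione beads, given DNA barcodes and pooled with a GST-only negative control. Pools were incubated with 200 nmole of a 16-mer random double-stranded DNA library in Tris/NaCl/DTT/glycerol buffer at room temperature for 30 min. They were then washed, crosslinked with 0.1% formaldehyde, proximity-ligated (BsaI/T4 ligase, 1 h, 37 °C), PCR-amplified and sequenced on an Illumina NextSeq500. Binding signal is each 6-mer's read frequency for a factor divided by its frequency for the GST control.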

ELK1 = biological target: T2, ELK1 (Homo sapiens, UniProt P19419 1-428); conditions: protein: recombinant; tags: N-terminal GST; dsDNA, one strand shown
T2 sequence: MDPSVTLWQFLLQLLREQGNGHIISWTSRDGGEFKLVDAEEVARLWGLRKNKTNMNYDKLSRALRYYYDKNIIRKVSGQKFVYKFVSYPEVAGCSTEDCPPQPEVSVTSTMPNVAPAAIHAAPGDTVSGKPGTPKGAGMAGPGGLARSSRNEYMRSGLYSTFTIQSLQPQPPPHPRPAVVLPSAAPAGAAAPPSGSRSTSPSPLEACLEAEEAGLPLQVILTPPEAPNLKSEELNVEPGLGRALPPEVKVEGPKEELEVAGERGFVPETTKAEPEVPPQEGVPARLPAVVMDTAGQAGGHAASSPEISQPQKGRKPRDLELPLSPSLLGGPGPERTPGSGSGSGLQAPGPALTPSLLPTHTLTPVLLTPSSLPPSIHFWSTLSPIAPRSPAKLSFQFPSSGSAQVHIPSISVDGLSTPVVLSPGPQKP
In short: as §1

GABPA = biological target: T3, GABPA (Homo sapiens, UniProt Q06546 1-454); conditions: protein: recombinant; tags: N-terminal GST; dsDNA, one strand shown
T3 sequence: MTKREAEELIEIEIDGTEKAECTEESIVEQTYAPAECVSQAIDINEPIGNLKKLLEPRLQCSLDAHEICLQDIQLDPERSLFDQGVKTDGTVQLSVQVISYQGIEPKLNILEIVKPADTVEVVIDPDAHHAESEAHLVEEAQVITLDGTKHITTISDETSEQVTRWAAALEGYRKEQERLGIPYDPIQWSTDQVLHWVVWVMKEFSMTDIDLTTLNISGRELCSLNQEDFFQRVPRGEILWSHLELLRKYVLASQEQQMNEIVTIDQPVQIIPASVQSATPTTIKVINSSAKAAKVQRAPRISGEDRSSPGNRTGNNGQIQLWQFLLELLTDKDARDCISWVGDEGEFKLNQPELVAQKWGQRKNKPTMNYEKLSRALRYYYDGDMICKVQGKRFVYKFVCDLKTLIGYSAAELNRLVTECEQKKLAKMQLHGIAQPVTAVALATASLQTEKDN
In short: as §1

ERG = biological target: T4, ERG (Homo sapiens, UniProt P11308 1-479); conditions: protein: recombinant; tags: N-terminal GST; dsDNA, one strand shown
T4 sequence: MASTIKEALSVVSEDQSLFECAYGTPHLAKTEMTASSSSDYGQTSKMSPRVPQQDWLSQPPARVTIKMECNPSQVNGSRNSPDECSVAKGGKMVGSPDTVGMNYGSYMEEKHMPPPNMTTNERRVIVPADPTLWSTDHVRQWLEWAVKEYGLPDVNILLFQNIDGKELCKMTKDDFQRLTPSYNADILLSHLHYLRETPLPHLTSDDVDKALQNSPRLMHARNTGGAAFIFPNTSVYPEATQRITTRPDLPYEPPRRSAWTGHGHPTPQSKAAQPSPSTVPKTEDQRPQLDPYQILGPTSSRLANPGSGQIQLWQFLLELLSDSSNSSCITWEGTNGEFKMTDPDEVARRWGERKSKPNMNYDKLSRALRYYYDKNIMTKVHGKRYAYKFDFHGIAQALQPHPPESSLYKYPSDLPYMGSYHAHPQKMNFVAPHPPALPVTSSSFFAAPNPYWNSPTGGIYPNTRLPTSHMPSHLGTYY
In short: as §1

ELF1 = ELF1 (Homo sapiens, UniProt P32519 1-619); conditions: protein: recombinant; tags: N-terminal GST; dsDNA, one strand shown
In short: as §1

EHF = biological target: T5, EHF (Homo sapiens, UniProt Q9NZC4 1-300); conditions: protein: recombinant; tags: N-terminal GST; dsDNA, one strand shown
T5 sequence: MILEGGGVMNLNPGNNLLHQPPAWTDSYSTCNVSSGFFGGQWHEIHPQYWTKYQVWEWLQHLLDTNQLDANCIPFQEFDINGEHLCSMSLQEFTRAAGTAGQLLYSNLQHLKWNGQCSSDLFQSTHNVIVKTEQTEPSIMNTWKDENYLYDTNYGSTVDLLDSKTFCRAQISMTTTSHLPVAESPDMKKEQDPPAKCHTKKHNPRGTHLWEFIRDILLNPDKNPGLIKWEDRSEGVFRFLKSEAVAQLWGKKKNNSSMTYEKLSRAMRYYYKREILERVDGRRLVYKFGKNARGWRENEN
In short: as §1

SPI1 = SPI1 (Homo sapiens, UniProt P17947 1-270); conditions: protein: recombinant; tags: N-terminal GST; dsDNA, one strand shown
In short: as §1

SPIB = SPIB (Homo sapiens, UniProt Q01892 1-262); conditions: protein: recombinant; tags: N-terminal GST; dsDNA, one strand shown
In short: as §1

ELK3 = biological target: T6, ELK3 (Homo sapiens, UniProt P41970 1-407); conditions: protein: recombinant; tags: N-terminal GST; dsDNA, one strand shown
T6 sequence: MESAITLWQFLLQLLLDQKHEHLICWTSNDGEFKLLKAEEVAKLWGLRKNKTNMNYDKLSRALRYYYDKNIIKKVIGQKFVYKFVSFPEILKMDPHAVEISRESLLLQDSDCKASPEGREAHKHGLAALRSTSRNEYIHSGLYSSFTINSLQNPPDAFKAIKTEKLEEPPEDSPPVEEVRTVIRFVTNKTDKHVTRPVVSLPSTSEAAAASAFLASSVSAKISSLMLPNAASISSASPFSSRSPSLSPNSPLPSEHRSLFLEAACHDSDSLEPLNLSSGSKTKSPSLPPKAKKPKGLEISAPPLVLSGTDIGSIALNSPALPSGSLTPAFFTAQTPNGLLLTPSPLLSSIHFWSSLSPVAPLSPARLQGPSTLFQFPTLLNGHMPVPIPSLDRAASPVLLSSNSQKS
In short: as §1

FEV = biological target: T7, FEV (Homo sapiens, UniProt Q99581 1-238); conditions: protein: recombinant; tags: N-terminal GST; dsDNA, one strand shown
T7 sequence: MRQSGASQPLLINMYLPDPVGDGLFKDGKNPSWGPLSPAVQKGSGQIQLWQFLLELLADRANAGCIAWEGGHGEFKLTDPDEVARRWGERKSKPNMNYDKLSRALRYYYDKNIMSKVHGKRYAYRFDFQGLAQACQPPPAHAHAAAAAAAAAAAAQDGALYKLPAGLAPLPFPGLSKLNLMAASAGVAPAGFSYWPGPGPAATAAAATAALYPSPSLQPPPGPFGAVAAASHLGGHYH
In short: as §1

ETV5 = ETV5 (Homo sapiens, UniProt P41161 1-510); conditions: protein: recombinant; tags: N-terminal GST; dsDNA, one strand shown
In short: as §1

HSF1 = HSF1 (Homo sapiens, UniProt Q00613 1-529); conditions: protein: recombinant; tags: N-terminal GST; chain copies: 3; dsDNA, one strand shown
In short: as §1

SPIC = biological target: T8, SPIC (Homo sapiens, UniProt Q8N5J4 1-248); conditions: protein: recombinant; tags: N-terminal GST; dsDNA, one strand shown
T8 sequence: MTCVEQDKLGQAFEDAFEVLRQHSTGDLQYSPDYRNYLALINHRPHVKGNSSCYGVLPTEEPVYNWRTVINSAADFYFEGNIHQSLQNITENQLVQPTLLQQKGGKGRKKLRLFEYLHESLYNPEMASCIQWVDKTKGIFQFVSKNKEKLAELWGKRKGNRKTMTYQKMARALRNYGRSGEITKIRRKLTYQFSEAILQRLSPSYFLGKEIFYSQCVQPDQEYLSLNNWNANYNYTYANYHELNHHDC
In short: as §1

ELF4 = ELF4 (Homo sapiens, UniProt Q99607 1-663); conditions: protein: recombinant; tags: N-terminal GST; dsDNA, one strand shown
In short: as §1

ELK4 = biological target: T9, ELK4 (Homo sapiens, UniProt P28324-2 1-405); conditions: protein: recombinant; tags: N-terminal GST; dsDNA, one strand shown
T9 sequence: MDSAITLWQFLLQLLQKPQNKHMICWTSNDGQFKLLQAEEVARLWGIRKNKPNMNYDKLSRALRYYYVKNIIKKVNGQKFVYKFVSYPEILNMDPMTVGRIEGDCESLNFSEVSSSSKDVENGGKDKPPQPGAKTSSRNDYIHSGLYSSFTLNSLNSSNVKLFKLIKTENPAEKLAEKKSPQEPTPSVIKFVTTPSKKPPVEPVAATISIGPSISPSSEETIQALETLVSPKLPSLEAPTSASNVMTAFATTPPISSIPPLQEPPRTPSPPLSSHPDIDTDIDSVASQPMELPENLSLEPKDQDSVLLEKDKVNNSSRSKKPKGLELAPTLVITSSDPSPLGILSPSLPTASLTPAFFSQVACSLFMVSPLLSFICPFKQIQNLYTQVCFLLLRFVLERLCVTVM
In short: as §1

ETV2 = biological target: T10, ETV2 (Homo sapiens, UniProt O00321 1-342); conditions: protein: recombinant; tags: N-terminal GST; dsDNA, one strand shown
T10 sequence: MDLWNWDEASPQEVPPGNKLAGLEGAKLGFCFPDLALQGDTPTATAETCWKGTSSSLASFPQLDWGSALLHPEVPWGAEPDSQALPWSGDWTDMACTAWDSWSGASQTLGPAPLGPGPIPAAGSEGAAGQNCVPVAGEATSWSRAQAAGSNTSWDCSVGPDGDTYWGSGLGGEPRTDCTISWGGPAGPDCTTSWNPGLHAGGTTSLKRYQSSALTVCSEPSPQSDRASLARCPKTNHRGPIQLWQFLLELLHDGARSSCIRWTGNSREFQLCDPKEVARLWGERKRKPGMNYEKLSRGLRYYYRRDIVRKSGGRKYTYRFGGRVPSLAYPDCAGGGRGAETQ
In short: as §1

ELF3 = biological target: T11, ELF3 (Homo sapiens, UniProt P78545 1-371); conditions: protein: recombinant; tags: N-terminal GST; dsDNA, one strand shown
T11 sequence: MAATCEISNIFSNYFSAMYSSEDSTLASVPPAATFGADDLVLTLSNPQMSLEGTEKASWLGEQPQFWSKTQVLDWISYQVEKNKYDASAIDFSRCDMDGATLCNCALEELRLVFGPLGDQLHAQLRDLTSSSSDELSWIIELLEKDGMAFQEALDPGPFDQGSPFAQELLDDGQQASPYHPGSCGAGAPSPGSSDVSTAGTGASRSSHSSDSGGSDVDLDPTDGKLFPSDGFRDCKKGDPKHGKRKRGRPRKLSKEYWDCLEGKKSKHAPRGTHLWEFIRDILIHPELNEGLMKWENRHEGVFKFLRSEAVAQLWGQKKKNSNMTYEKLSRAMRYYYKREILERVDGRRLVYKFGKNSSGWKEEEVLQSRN
In short: as §1

CRX = CRX (Homo sapiens, UniProt O43186 1-299); conditions: protein: recombinant; tags: N-terminal GST; dsDNA, one strand shown
In short: as §1

ETV1 = ETV1 (Homo sapiens, UniProt P50549 1-477); conditions: protein: recombinant; tags: N-terminal GST; dsDNA, one strand shown
In short: as §1

Sequence of ETV5 (P41161 whole entry): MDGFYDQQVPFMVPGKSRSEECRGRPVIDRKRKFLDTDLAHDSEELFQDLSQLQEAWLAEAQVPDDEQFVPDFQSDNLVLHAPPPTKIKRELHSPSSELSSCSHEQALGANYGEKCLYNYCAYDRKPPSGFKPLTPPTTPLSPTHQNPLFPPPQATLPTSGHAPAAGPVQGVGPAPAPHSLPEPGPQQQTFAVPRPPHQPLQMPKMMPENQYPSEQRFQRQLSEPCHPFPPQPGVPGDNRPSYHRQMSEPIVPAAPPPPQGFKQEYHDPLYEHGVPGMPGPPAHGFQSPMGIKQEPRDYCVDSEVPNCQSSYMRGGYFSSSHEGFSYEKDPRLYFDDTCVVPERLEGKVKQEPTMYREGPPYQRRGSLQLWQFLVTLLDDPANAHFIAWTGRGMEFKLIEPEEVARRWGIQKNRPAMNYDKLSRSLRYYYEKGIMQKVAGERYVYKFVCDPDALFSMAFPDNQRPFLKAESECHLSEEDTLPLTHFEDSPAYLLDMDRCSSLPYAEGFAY
Sequence of HSF1 (Q00613 whole entry): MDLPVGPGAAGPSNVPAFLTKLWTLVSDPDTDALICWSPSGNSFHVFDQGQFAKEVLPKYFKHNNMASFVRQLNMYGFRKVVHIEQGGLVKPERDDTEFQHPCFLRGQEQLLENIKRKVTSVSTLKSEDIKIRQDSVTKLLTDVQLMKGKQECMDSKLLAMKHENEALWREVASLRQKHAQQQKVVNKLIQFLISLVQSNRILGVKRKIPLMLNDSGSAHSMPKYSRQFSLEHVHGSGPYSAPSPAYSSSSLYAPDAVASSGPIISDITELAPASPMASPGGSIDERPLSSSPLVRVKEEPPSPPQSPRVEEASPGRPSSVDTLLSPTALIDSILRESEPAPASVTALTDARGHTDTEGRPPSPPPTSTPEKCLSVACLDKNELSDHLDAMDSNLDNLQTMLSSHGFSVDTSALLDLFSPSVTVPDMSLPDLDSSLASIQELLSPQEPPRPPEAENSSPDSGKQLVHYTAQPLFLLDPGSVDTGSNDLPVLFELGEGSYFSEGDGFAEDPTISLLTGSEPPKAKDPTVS
Sequence of ELF4 (Q99607 whole entry): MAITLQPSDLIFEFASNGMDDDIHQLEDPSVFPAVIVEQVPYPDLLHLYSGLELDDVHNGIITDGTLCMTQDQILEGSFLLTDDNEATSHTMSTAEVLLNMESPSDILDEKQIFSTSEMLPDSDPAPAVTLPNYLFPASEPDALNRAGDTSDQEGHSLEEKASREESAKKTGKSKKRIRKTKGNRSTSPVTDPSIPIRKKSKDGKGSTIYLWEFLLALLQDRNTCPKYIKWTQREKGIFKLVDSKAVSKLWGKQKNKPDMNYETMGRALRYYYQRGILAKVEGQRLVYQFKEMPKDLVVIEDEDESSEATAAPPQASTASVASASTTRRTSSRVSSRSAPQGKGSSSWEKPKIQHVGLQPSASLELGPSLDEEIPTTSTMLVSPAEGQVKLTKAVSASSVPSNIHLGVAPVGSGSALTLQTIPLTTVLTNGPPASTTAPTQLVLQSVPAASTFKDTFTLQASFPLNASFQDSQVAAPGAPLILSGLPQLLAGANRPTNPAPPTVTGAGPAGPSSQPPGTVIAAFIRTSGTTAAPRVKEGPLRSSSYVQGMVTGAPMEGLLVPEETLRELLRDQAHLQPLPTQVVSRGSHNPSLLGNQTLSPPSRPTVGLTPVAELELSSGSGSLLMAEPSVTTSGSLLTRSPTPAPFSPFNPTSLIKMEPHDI
Sequence of SPIB (Q01892 whole entry): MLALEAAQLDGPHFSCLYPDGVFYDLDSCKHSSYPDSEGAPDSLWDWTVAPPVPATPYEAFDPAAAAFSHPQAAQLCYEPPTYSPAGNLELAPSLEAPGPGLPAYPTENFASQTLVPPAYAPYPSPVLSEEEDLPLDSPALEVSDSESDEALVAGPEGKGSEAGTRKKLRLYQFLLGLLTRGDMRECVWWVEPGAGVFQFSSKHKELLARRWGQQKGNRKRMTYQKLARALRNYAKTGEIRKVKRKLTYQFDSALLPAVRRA
Sequence of ETV1 (P50549 whole entry): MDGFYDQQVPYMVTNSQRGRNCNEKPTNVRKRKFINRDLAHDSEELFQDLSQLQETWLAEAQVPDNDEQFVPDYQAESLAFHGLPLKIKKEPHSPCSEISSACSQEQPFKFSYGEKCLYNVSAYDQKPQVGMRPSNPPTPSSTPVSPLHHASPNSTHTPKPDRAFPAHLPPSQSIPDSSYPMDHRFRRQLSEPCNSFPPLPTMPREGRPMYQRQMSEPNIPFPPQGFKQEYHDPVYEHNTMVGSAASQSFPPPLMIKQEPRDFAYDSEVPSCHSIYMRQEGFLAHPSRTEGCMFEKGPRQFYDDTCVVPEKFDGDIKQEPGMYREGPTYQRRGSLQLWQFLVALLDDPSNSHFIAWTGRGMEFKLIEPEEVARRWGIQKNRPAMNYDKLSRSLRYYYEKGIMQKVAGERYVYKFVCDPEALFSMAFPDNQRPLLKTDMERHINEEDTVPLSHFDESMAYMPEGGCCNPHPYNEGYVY
Sequence of ELF1 (P32519 whole entry): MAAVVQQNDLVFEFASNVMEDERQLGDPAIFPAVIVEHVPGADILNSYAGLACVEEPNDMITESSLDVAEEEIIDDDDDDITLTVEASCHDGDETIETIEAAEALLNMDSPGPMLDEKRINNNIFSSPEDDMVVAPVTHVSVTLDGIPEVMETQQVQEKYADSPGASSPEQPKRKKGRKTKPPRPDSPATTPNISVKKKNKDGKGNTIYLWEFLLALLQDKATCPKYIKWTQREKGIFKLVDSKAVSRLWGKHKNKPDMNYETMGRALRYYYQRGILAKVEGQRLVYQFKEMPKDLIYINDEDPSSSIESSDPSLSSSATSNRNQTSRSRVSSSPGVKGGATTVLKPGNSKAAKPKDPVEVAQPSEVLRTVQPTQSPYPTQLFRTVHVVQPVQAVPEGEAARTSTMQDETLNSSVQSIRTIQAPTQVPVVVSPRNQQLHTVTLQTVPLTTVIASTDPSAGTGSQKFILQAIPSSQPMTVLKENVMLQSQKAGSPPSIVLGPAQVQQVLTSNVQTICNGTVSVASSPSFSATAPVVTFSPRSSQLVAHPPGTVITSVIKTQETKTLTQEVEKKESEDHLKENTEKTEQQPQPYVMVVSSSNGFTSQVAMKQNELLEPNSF
Sequence of CRX (O43186 whole entry): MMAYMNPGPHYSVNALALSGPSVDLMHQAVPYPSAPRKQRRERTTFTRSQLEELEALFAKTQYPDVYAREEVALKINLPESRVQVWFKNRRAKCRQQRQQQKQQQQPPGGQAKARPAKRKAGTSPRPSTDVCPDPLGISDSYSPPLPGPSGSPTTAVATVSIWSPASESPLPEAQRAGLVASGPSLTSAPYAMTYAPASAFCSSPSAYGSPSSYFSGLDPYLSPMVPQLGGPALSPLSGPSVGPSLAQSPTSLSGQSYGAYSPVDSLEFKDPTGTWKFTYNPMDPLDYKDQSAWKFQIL

With CTCTTT the binding signal (FLI1) was 1.37 fold enrichment (6-mer frequency, TF over GST control), the binding signal (ELK1) was 1.33 fold enrichment (6-mer frequency, TF over GST control) and the binding signal (GABPA) was 1.39 fold enrichment (6-mer frequency, TF over GST control). For the same sequence, the binding signal (ERG) was 1.43 fold enrichment (6-mer frequency, TF over GST control), the binding signal (ELF1) was 1.53 fold enrichment (6-mer frequency, TF over GST control) and the binding signal (EHF) was 1.55 fold enrichment (6-mer frequency, TF over GST control). The binding signal (SPI1) was 2.23 fold enrichment (6-mer frequency, TF over GST control), the binding signal (SPIB) was 1.42 fold enrichment (6-mer frequency, TF over GST control) and the binding signal (ELK3) was 1.66 fold enrichment (6-mer frequency, TF over GST control). For the same sequence, the binding signal (FEV) was 1.47 fold enrichment (6-mer frequency, TF over GST control), the binding signal (ETV5) was 1.42 fold enrichment (6-mer frequency, TF over GST control) and the binding signal (HSF1) was 1.4 fold enrichment (6-mer frequency, TF over GST control). The binding signal (SPIC) was 1.35 fold enrichment (6-mer frequency, TF over GST control), the binding signal (ELF4) was 1.44 fold enrichment (6-mer frequency, TF over GST control) and the binding signal (ELK4) was 1.31 fold enrichment (6-mer frequency, TF over GST control). For the same sequence, the binding signal (ETV2) was 1.58 fold enrichment (6-mer frequency, TF over GST control), the binding signal (ELF3) was 1.4 fold enrichment (6-mer frequency, TF over GST control) and the binding signal (CRX) was 1.53 fold enrichment (6-mer frequency, TF over GST control). For the same sequence, the binding signal (ETV1) was 1.44 fold enrichment (6-mer frequency, TF over GST control).
